Test results reported in ChEMBL document CHEMBL3988442, “University of Dundee, Small-Polar-MMV Screening Library” (2021).
Among all 48,000 compounds or so, about 13,000 (27%) showed an effect of 50% or more. The list shows a part of the results.

tested on: Wolbachia pipientis; assay: Anti-Wolbachia Cell-Based Screen; format: functional; design: scale not given: in the data most compounds retested in dose-response had high values; details: 5 µM

SMILES | Percent Effect [%]
O=C([C@H]1COC[C@H]2CN(c3ccncn3)C[C@H]21)N1CCCC1 | -2.247
COCCNC(=O)CN(C)CCn1nc2ccccn2c1=O | 81.18
O=C([C@H]1CCCO1)N1Cc2nccn2CC(COc2cccnc2)C1 (some centres undefined) | 99.26
Cc1cc(C)c(NC(=O)Nc2cnn(CC(O)CN(C)C)c2)c(C)c1 (centres undefined) | 101.9
Cc1ccccc1N1CCCN(C(=O)CCCS(N)(=O)=O)CC1 | -5.383
Cc1cc(N2CCC3(CCC(=O)N(CC4CC4)C3)CC2)ncn1 | 3.21
CN(c1ncc(S(N)(=O)=O)s1)C1CCc2ccccc2C1 (centres undefined) | 1.957
CC(C)(C)n1nnnc1CN(Cc1ccccc1)Cc1ccc(Cl)cc1 | 282.7
COCCC1CN(c2nc(-c3ccccc3)nc3c2CCNC3)CCO1 (centres undefined) | -17.27
CC(NC(=O)Nc1cc(F)ccc1N1CCCCC1)c1nncn1C (centres undefined) | -5.475
CN(C)C(=O)CS(=O)(=O)Cc1cc(Cl)c2c(c1)OCCCO2 | -2.577
O=C(CNc1cccc(S(=O)(=O)C(F)F)c1)NCc1ccco1 | 4.728
CCOCC(=O)N1Cc2nccn2CC(CN2CCCC2)C1.O=C(O)C(F)(F)F (centres undefined) | -4.064
Cc1nc(NC(C)C)nc2c1CN(Cc1cccs1)CC2 | 0.7721
CC(NC(=O)N(C)Cc1cccc(OC(F)F)c1)c1nncn1C (centres undefined) | -22.06
CN1CCCC2(C1)CN(C(=O)C1CCCCC1)CCO2 (centres undefined) | -29.79
Oc1nc(N2CCOCC2)nc2c1CCN(Cc1ccccc1)CC2 | 129.9
COc1ccc(C(CNS(=O)(=O)c2cn(C)nc2C)N2CCCC2)cc1.Cl (centres undefined) | 105.6
COc1ccc(CN2CCCn3cnc(COC(C)C)c3C2)cc1.O=C(O)C(F)(F)F | 23.92
CCCOC1CCCN(c2ncnc3c2CCN(C(=O)C2CC2)C3)C1 (centres undefined) | 1.517
Cc1nc(C)n(CC2CCCN(Cc3ccccc3C#N)C2)n1 (centres undefined) | 99.33
Oc1ccccc1-c1cc(-c2nc(C3CC3)n[nH]2)[nH]n1 | -8.043
CCN1CCN(C(=O)c2ccc3c(c2)CCCN3)[C@H]2CS(=O)(=O)C[C@H]21 | -2.171
O=C(N[C@@H]1CN(Cc2ccc(F)c(F)c2)C[C@H]1O)c1cscn1 | 124.1
COc1cccc(-c2cnc3n2CCC32CCN(C(C)=O)CC2)c1 | 0.6434
C[C@H]1CC[C@H](C(=O)N2CCC(n3cc(C4(O)CCCC4)nn3)CC2)CC1 | 3.706

SMILES | Percent Effect [%]
NC1CCCN(Cc2cccc(C(F)(F)F)c2)C1=O (centres undefined) | 110.9
Cc1ccccc1CS(=O)(=O)CC(=O)N(C)Cc1ccccc1F | -29.58
c1nc2c(c(NC3COC4(CCCC4)C3)n1)CCNCC2 (centres undefined) | 100.1
CNc1cc(-c2nc(CCN3CCCC3=O)no2)ccn1 | 8.6
CC(NC(=O)Cc1cccs1)(C(N)=O)c1cccc(Cl)c1 (centres undefined) | 80.31
Cc1ccc(N2CCCC(NCc3cnc(C)s3)C2)nn1 (centres undefined) | 95.67
CCCS(=O)(=O)NC(=O)c1sc(C2CCCC2)nc1C | -2.065
OC[C@@H](O)CN(CCC(F)(F)F)c1ncc(Br)cn1 | 8.436
COCCN1C[C@@H](C)[C@@]2(COCCN(C(=O)c3cccc(C)n3)C2)C1.O=C(O)C(F)(F)F.O=C(O)C(F)(F)F | -4.007
Cc1ccccc1C1(CNC(=O)NC(C)c2nncn2C)CC1 (centres undefined) | 118.5
Cc1ccccc1C(=O)Nc1ccc([C@H]2OCC(=O)N(C)[C@@H]2CO)cc1 | -10.53
Cn1cc(CCNC(=O)N2CCCc3c(F)cccc32)cn1 | -24.48
Cc1cc(C(=O)NCC(O)c2ccc(Cl)s2)c(C)o1 (centres undefined) | -36.26
CCc1ncc(CN(C)C(=O)Nc2cccnc2N2CCCC2)s1 | 10.11
N#Cc1c(Cl)nsc1NCC1(c2ccccc2)CCC1 | 12.51
Cc1ncsc1CCC(=O)NCc1csc(N2CCCC2)n1 | 13.92
COc1ccc(F)cc1NC(=O)NCC1(CN2CCOCC2)CC1 | 21.38
CCc1cnc(N2CCOC(CCOC)C2)nc1 (centres undefined) | -10.95
Cc1cnn(CC2CCCCN2Cc2noc(C3CC3)n2)c1 (centres undefined) | 11.5
CCc1nc(C2CCCN(c3nccc(C)n3)C2)no1 (centres undefined) | -0.3429
Cc1ccc([C@@H]2CN(S(=O)(=O)N3CCC(C)CC3)C[C@H]2N(C)C)cc1 | 5.444
Cc1nc(CCNC(=O)NCc2cccc(N(C)C)n2)cs1 | 98.24
CC(C)N(C)C(=O)C1CSCN1S(=O)(=O)c1ccccc1F (centres undefined) | 0.8894
CCC(=O)NCC(=O)NCC1(c2c(F)cccc2F)CCCC1 | -0.7519
N#Cc1ccc(C(=O)NS(=O)(=O)c2ccc(F)c(F)c2)cc1 | 6.651
Cc1cccc(CSc2ncc(Br)c(C(=O)O)n2)c1 | 160.3

SMILES | Percent Effect [%]
CN(C)CC1(O)CCCN(C(=O)c2ccccc2-n2cccn2)C1 (centres undefined) | -10.31
Cc1nc(O)c2nnn(C[C@H]3CCCN3C(=O)c3cccc(F)c3)c2n1 | -3.685
COc1ccc(C(=O)N2Cc3cc(C)ccc3OCC2CN(C)C)cc1.Cl (centres undefined) | 72.78
O=C(c1cscn1)N1CCCC12CCCN(S(=O)(=O)c1ccccc1)C2 (centres undefined) | -2.919
Cc1ccc(CN2CCOC3(COCCN(S(C)(=O)=O)C3)C2)s1.O=C(O)C(F)(F)F (centres undefined) | -6.803
CCc1csc(C2CCCN(C(=O)c3c[nH]c(C)n3)C2)n1 (centres undefined) | 6.503
O=C(O)C(F)(F)F.O=C1CCCN1Cc1nnc2n1CCCN(Cc1ccco1)C2 | 117.6
O=C(NCCCn1cccn1)C1CCC(=O)N(CC2CCCCC2)C1 (centres undefined) | -8.272
CC(=O)Nn1ccc2c(nnc3c(-c4ccc(F)cc4)cnn32)c1=O | 91.05
CS(=O)(=O)CCCN1CCSCC1c1ccc(Cl)cc1 (centres undefined) | -3.255
O=C(CCc1cccnc1)N1CCCC(n2cncn2)C1 (centres undefined) | -7.114
CN(C)c1nc2c(c(=O)[nH]1)CCN(C(=O)c1ccc(=O)[nH]c1)C2 | -0.009534
Cn1c(CN2CCOCC2)nnc1C1CCCN(C(=O)CCC2CC2)C1 (centres undefined) | 24.17
CN1CCc2c(CNc3ncccn3)n[nH]c2C1.O=C(O)C(F)(F)F | -10.34
Cc1ccccc1C(C(=O)N1CCN(C(=O)c2ccc[nH]2)CC1)N(C)C (centres undefined) | 2.077
O=C(CCOc1ccc(Br)cc1)N1CCN(c2cnccn2)CC1 | 108.9
CN1CCN(C)C(c2nnc3ccc(C(=O)N4CCOCC4)cn23)C1.O=C(O)C(F)(F)F.O=C(O)C(F)(F)F (centres undefined) | 7.547
CN(C)S(=O)(=O)N1C[C@@H]2CC[C@H](C1)N(CCC(=O)NCc1ccco1)C2 | -9.336
NC(=O)c1cc2c(nc1CCOc1ccc(F)cc1)CCC2 | 109.9
CSCCC(=O)NCc1cc2n(n1)CCN(C(=O)N(C)C)C2 | -0.4963
CC(C)c1cc(CN(C)C(=O)CN2CCNC2=O)no1 | 133
CCOc1ccc(CC(CNC(=O)c2ccco2)C(N)=O)cc1 (centres undefined) | -3.482
Cc1ccc(CN(CC(=O)NC2CCOCC2)c2ccc(F)cc2)o1 | -4.166
COCC(=O)N1CCC2(CC1)CC(OC)CO2 (centres undefined) | -10.72
Cc1ccc(N(CCC#N)C(=O)CN2CCCC2c2cccs2)cc1 (centres undefined) | -26.13
CC1CCCCN1C(=O)c1coc(COc2cccc3cnccc23)n1 (centres undefined) | -5.431

SMILES | Percent Effect [%]
Cc1nc(N(C)C/C=C/c2ccccc2)c2cnn(C)c2n1 | 1.614
CC(C)NC(=O)N1CCN(CCn2cccn2)c2ncccc2C1.O=C(O)C(F)(F)F | 105
COCCN1CCCC2(CCN(Cc3noc(C4CCCC4)n3)C2)C1=O (centres undefined) | 5.891
Cc1ccc(F)cc1S(=O)(=O)N1C[C@@H](C)[C@@](C)(O)C1 | -12.21
Cn1nc(C#N)c2c1CN(C(=O)c1c[nH]cn1)CCC2 | -11.9
O=C1NCC(C(=O)Nc2ncc(Cc3ccc(F)cc3F)s2)N1 (centres undefined) | 122.8
O=C(c1cccn2ccnc12)N1CCCN(c2cccnn2)CC1 | -3.729
CC(=O)Nc1cnc(Oc2ccccc2F)nc1 | -1.763
COCC(O)CN1CCC(=O)N(CC=C(C)C)Cc2ccccc21 (centres undefined) | 122.6
COCC(=O)N1CCC2(CCC2NC(=O)c2ccn(C)c2)CC1 (centres undefined) | -13.3
Cc1ccc(S(=O)(=O)Nc2c(C)nc(N3CCCC3)nc2C)cc1 | 15.76
COc1ccc(F)cc1CN1CCCn2nc(CNS(C)(=O)=O)cc2C1 | 6.854
Cc1cnn(CC2CCCN2C(=O)CCc2ccco2)c1 (centres undefined) | 108.9
COC[C@@]12CC[C@@H](N3CCOCC3)C[C@H]1CCN(c1ncccc1F)C2 | -2.051
Cc1nc(C)n(CC2CCCN(Cc3ccc(F)cc3C#N)C2)n1 (centres undefined) | 96.96
Cc1ncsc1CCC(=O)NCc1csc(N(C)C)n1 | 8.732
Cc1nnc(CN(Cc2ccccc2C(F)(F)F)C2CC2)o1 | -10.33
Cc1ccc(-c2nc(CN3CCn4c(nnc4C4CC4)C3)co2)cc1 | -3.724
CC(=O)NCC(=O)N1CCOC2(CCCN(c3cccnc3)C2)C1.O=C(O)C(F)(F)F (centres undefined) | -5.55
Cc1ccc(N2CCN(CC3CC3)C3(CCN(C(C)C)CC3)C2=O)cn1.O=C(O)C(F)(F)F | -1.753
CC(=O)Nc1ccc(Cl)c(C(=O)N(C)C(C)c2ccncn2)c1 (centres undefined) | 19.4
Cc1ccc2[nH]c3c(c2c1)CN(C(=O)CN(C)CC1OCCO1)CC3 | 95.71
O=C(CN1CCOCC1)N1CCN(C2CCc3ccc(F)cc32)CC1 (centres undefined) | -10.71
CN(C(=O)NCCCN1CCCC1)C1CCN(c2ccccc2)C1=O (centres undefined) | -8.204
CN(C)c1cc(C2CCCN2C(=O)c2noc3c2CCCC3)ccn1 (centres undefined) | 74.42
Cn1ncc2c(N3CC(N4CCCCC4)C3)nc(C3CCCC3)nc21 | 6.638
